Experimental data from PubChem BioAssay AID463173 (ICCB-Longwood Screening Facility, Harvard Medical School, 2010).
Hit rate of the full screen: of about 52,000 compounds, about 1,700 (3.3%) were called active. This excerpt belongs to a sample that is enriched for actives. Values without a mark were called inactive. Cut-off read from the data, not from the text of the source: active = survival mostly below about 52% (no sharp cut-off); inactive = mostly above about 56%.

Each compound was assayed on Wild type (assay: S. aureus survival, RN4220 and DeltatarO strains – OD600, teichoic acid synthesis inhibitors, primary screen (AID 463173)). Details: S. aureus RN4220 wild type/DeltatarO growth, OD600, 18 h, hits give low values, screened at 18.75 µg/mL (by protocol).

Question: Which survival does the source give for COc1ccc(CCNC(=O)c2c[nH]n3c(=O)c(Cc4ccccc4Cl)c(C)nc23)cc1OC here?
Answer: 0% (active)

Question: With CC1CCN(c2ccc(-c3nc(-c4ccccc4)no3)cc2[N+](=O)[O-])CC1 as the compound, how does the survival read?
Answer: 112%

Question: How did the survival turn out when COc1cccc(-c2nc(-c3ccc(-c4ccccc4)nc3OC)no2)c1 was run?
Answer: 2% (active)

Question: Which survival does the source give for Cc1cc(Br)ccc1NC(=O)CN1C(=O)c2cccnc2Sc2ccccc21 here?
Answer: 85%

Question: Which survival does the source give for CCOC(=O)c1c(C)[nH]c(C)c1S(=O)(=O)N(C)CC(=O)Nc1cc(Cl)ccc1OC here?
Answer: 128%

Question: For Cc1ccc(-n2ncc3c(Nc4ccc(Oc5ccccc5)cc4)ncnc32)cc1, which survival is on record?
Answer: 74%

Question: With CC(=O)Nc1c(C)nn(-c2ccccc2)c1N1CCC(C(=O)NCc2ccc(F)cc2)CC1 as the compound, how does the survival read?
Answer: -3% (active)

Question: Cc1cccc(OCC(=O)OCc2cc(=O)n3nc(C4CCCCC4)sc3n2)c1 was tested. Which survival did it give?
Answer: 100%

Question: For COC(=O)c1ccccc1NC(=O)c1cc(-c2ccc(Cl)cc2)on1, which survival is on record?
Answer: 71%

Question: Which survival does the source give for CCOc1ccc(CNCCSc2nnnn2C)cc1OC here?
Answer: 72%

Question: Cc1ccc(-n2nnnc2CNC(=O)c2ccc(F)cc2)cc1C was tested. Which survival did it give?
Answer: 124%

Question: For Cc1ccc2c(c1)c1c(c(=O)n(-c3ccccc3C)c(=O)n1CC(=O)NCC1CCCO1)n2C (stereo unspecified), which survival is on record?
Answer: 66%

Question: With COc1ccc(-n2c(=O)c3sc4ccccc4c3n(C)c2=O)cc1 as the compound, how does the survival read?
Answer: 83%

Question: How did the survival turn out when CCn1nc(-c2ccccc2)c(-c2ccccc2)c(C(=O)Nc2ccc(NC(C)=O)cc2)c1=O was run?
Answer: 88%

Question: With CC(=O)c1ccc(N2CCN(C(=O)CCCn3c(=O)[nH]c4ccsc4c3=O)CC2)cc1 as the compound, how does the survival read?
Answer: 66%

Question: How did the survival turn out when CC(C)(C)OC(=O)N1CCC(c2c(C(=O)NCCN3CCOCC3)cnn2-c2cccc(F)c2)CC1 was run?
Answer: 120%

Question: Cc1cc(C)nc(Nc2nc3ccccc3s2)n1 was tested. Which survival did it give?
Answer: 109%

Question: Cc1ccc(CN2C(=O)C(O)(CC(=O)c3ccc(C)cc3)c3ccccc32)cc1 (stereo unspecified) was tested. Which survival did it give?
Answer: 66%

Question: Which survival does the source give for COC(=O)c1c(NC(=O)CCCOc2ccc(C)cc2)sc2c1C(C(=O)OC)CC2 (stereo unspecified) here?
Answer: 1% (active)

Question: Cc1nc2ccn(Cc3ccco3)c(=O)c2cc1C(=O)NCc1ccc(Cl)cc1 was tested. Which survival did it give?
Answer: 60%

Question: Which survival does the source give for C=Cc1ccc(CN2C(=O)N(c3ccc(CC)cc3)S(=O)(=O)c3ccccc32)cc1 here?
Answer: 1% (active)

Question: For Cc1ccccc1NC(=O)c1c(NC(=O)Cc2ccccc2)sc2c1CCC2, which survival is on record?
Answer: 48%

Question: COc1ccc(S(=O)(=O)N(Cc2ccccc2)Cc2nc3ccccc3c(=O)[nH]2)cc1 was tested. Which survival did it give?
Answer: 113%

Question: Which survival does the source give for Cc1cc(C)n(-c2nc3ccccc3nc2Nc2ccc(Cl)c(C(=O)OC(C)C)c2)n1 here?
Answer: 84%

Question: For CC(=O)C1=C(c2cccc([N+](=O)[O-])c2)N(C(C)=O)n2c(nnc2-c2ccc(C)cc2)S1, which survival is on record?
Answer: 85%

Question: How did the survival turn out when CC(Oc1ccccc1)C(=O)Nc1c(C(=O)Nc2cccc(F)c2)oc2ccccc12 (stereo unspecified) was run?
Answer: 57%

Question: Fc1ccc(Cn2c(-c3cccc(Br)c3)nc3ccccc32)cc1 was tested. Which survival did it give?
Answer: 120%

Question: Which survival does the source give for CCc1ccc(-c2nc(CSCC(=O)NCc3ccc(C)cc3)c(C)o2)cc1 here?
Answer: 0% (active)

Question: Which survival does the source give for Cn1c(=O)c(=O)n(C)c2cc(N3CCOCC3)c(NS(=O)(=O)c3ccc(Cl)cc3)cc21 here?
Answer: -3% (active)

Question: COc1ccc(Cl)cc1NC(=O)C1CCN(c2ncnc3c2nc2n3CCCCC2)CC1 was tested. Which survival did it give?
Answer: 82%

Question: With CNC(=S)N(CCN1CCOCC1)Cc1cc2cc(C)c(Cl)cc2[nH]c1=O as the compound, how does the survival read?
Answer: 113%

Question: Cc1cccc(C(=O)Nc2ccccc2OCc2cc(=O)n3c(C)csc3n2)c1 was tested. Which survival did it give?
Answer: 90%

Question: O=C(Cn1c(=O)c2ccccc2n(CC(=O)Nc2ccccc2F)c1=O)NCCc1ccccc1 was tested. Which survival did it give?
Answer: 89%

Question: Which survival does the source give for O=C(Cn1nnc(-c2ccccc2)n1)N1CCCCC1 here?
Answer: 109%

Question: For Cc1cn2c(=O)cc(COC(=O)c3cccc(NC(=O)c4ccc(C(C)(C)C)cc4)c3)nc2s1, which survival is on record?
Answer: 101%

Question: CCCNC(=O)CN1CCN(c2ccc(NC(=O)c3ccc(OC)cc3)cc2C(=O)O)CC1 was tested. Which survival did it give?
Answer: 87%

Question: How did the survival turn out when CCOC(=O)C1=C(CN2CCN(c3ccccc3)CC2)NC(=O)NC1c1ccc(C)cc1 (stereo unspecified) was run?
Answer: 127%

Question: For COc1ccc(OC)c(-c2cc(C(=O)NCc3ccc(Cl)cc3)no2)c1, which survival is on record?
Answer: 85%

Question: Which survival does the source give for CCN(CC)S(=O)(=O)c1ccc(C(=O)N2CC(=O)Nc3ccc(F)cc3C2c2ccccc2)cc1 (stereo unspecified) here?
Answer: 81%

Question: With COc1ccccc1OCCn1c(NC(=O)c2ccc(Cl)cc2)nc2ccccc21 as the compound, how does the survival read?
Answer: 80%

Question: Which survival does the source give for CCn1nnc2cc(C(=O)Nc3ccc(OC)cc3)ccc21 here?
Answer: 73%

Question: CCOc1ccccc1NS(=O)(=O)c1cnc(N)nc1 was tested. Which survival did it give?
Answer: -3% (active)

Question: How did the survival turn out when Cc1cc(C)c(NC(=O)c2oc3c(c2C)-c2[nH]ncc2CC3)c(C)c1 was run?
Answer: 81%

Question: With COc1ccc(C(=O)c2cnc3ccc(C)cc3c2S(=O)(=O)c2ccccc2)cc1 as the compound, how does the survival read?
Answer: 79%

Question: Which survival does the source give for CCc1ccc(CNC(=O)c2cc(=O)[nH]c3ccc(S(=O)(=O)N4CCCCC4)cc23)cc1 here?
Answer: 91%

Question: COc1ccc(OC)c(CC2C(=O)Nc3ccc(Br)cc32)c1 (stereo unspecified) was tested. Which survival did it give?
Answer: 84%

Question: Which survival does the source give for CCc1ccc(C2c3c(-c4ccccc4O)n[nH]c3C(=O)N2Cc2cccnc2)cc1 (stereo unspecified) here?
Answer: 71%

Question: For Cc1ccc2nc(NC(=O)CSc3nccn3Cc3ccc(Cl)cc3)sc2c1, which survival is on record?
Answer: 72%

Question: CCOC(=O)CN(Cc1ccccc1)C(C(=O)NC1CCCCC1)c1ccc(C)cc1 (stereo unspecified) was tested. Which survival did it give?
Answer: -2% (active)

Question: COc1ccccc1-c1c(C)nn2c(N3CCN(c4ccc(F)cc4)CC3)cc(C)nc12 was tested. Which survival did it give?
Answer: 88%

Question: For O=C(Nc1noc2ccccc12)c1ccc(F)cc1, which survival is on record?
Answer: 78%

Question: Which survival does the source give for CCCCOC(=O)c1ccc(NC(=O)c2cc(=O)c3ccccc3o2)cc1 here?
Answer: 93%

Question: For CCCc1nn2c(=O)cc(COC(=O)c3ccc(NC(=O)COc4ccccc4F)cc3)nc2s1, which survival is on record?
Answer: 121%

Question: CCCN(C(=O)c1cc2c(s1)-c1ccccc1OC2)c1ccccc1F was tested. Which survival did it give?
Answer: -2% (active)

Question: For CCOc1cccc(CC(=O)N2CCc3c([nH]c4ccccc34)C2c2ccc(C)cc2)c1OCC (stereo unspecified), which survival is on record?
Answer: 83%

Question: How did the survival turn out when Cc1cccc(Cn2c(-c3ccccc3)nc3ccccc32)c1 was run?
Answer: 26% (active)

Question: How did the survival turn out when COc1ccc(C(C)=O)cc1CSc1nc(NCCc2ccccc2)c2ccccc2n1 was run?
Answer: 47%

Question: Which survival does the source give for Cc1cn2c(=O)cc(COc3cccc(NC(=O)c4ccccc4Cl)c3)nc2s1 here?
Answer: 88%

Question: For CC(C)OCCCNC(=O)CN1C(=O)COc2ccc(S(=O)(=O)N3CCCCCC3)cc21, which survival is on record?
Answer: 98%

Question: How did the survival turn out when Cc1ccc(NC(=O)N2CCN(c3cc(-c4noc(C)n4)ccc3C)CC2)c(F)c1 was run?
Answer: -6% (active)

Question: O=C(O)CC(C(=O)O)c1cn(Cc2ccccc2)c2ccccc12 (stereo unspecified) was tested. Which survival did it give?
Answer: 105%

Question: Which survival does the source give for COc1ccccc1Nc1nc2ccc(Cl)cc2nc1-n1nc(C)cc1C here?
Answer: 138%

Question: O=S1(=O)c2ccccc2N(Cc2cccc(Cl)c2)c2ccccc21 was tested. Which survival did it give?
Answer: -2% (active)

Question: How did the survival turn out when c1ccc(-n2nnnc2N2CCCC2)cc1 was run?
Answer: 102%

Question: CCOc1ccccc1C(=O)N(Cc1cc(OC)c(OC)c(OC)c1)c1ccccn1 was tested. Which survival did it give?
Answer: 82%

Question: How did the survival turn out when CCOC(=O)c1c(NC(=O)c2ccc(S(=O)(=O)N(CC)CC)cc2)sc2c1CCCCC2 was run?
Answer: 80%

Question: Cc1cccc(-c2noc(CN(C(=O)COc3ccc(Br)cc3C)C(C)C)n2)c1 was tested. Which survival did it give?
Answer: 30%

Question: Which survival does the source give for Cc1nn(C(=O)c2ccc(Cl)cc2)c(C)c1Sc1ccc(Cl)cc1 here?
Answer: 40%

Question: CCOC(=O)c1cnc2c(C)c(Cl)ccc2c1NCCc1ccc(OC)c(OC)c1 was tested. Which survival did it give?
Answer: 4% (active)

Question: For Cc1cccn2c(=O)c(/C=C(\C#N)c3nc4ccccc4s3)c(Oc3ccc(Br)cc3)nc12, which survival is on record?
Answer: 129%

Question: How did the survival turn out when CNS(=O)(=O)c1cn(CC(=O)N2CCN(c3ccc(C(C)=O)cc3)CC2)cc1S(=O)(=O)NC was run?
Answer: 10% (active)

Question: For CCOCCc1nn2c(=O)cc(COC(=O)c3ccc4c(c3)OCO4)nc2s1, which survival is on record?
Answer: 133%

Question: O=C(NCc1ccccc1)C(=O)NCC(c1ccco1)S(=O)(=O)c1cccs1 (stereo unspecified) was tested. Which survival did it give?
Answer: 70%

Question: COC(=O)c1ccc(NC(=O)CC2C(=O)N(c3cccc(OC)c3)C(=O)N2C(C)C)cc1 (stereo unspecified) was tested. Which survival did it give?
Answer: 78%

Question: With O=C(c1ccco1)n1nc(-c2ccccc2)nc1NCc1ccc(F)cc1 as the compound, how does the survival read?
Answer: 73%

Question: With Cc1cccc(C)c1NCc1nnc(SCC(N)=O)n1-c1ccccc1 as the compound, how does the survival read?
Answer: 110%

Question: Which survival does the source give for FC(F)(F)c1cccc(N2CCN(c3nc4ccccc4n4cnnc34)CC2)c1 here?
Answer: 2% (active)

Question: For Fc1ccc(-c2cc(C(F)(F)F)nc(NCc3ccccc3)n2)cc1, which survival is on record?
Answer: 93%

Question: For CCN(CC)S(=O)(=O)c1ccc2c(c1)N(CC(=O)Nc1cccc(C)c1C)C(=O)C1CCCN21 (stereo unspecified), which survival is on record?
Answer: -4% (active)

Question: With CCOC(=O)CN(Cc1ccccc1)C(C(=O)NC1CCCCC1)c1ccc(OC)cc1 (stereo unspecified) as the compound, how does the survival read?
Answer: 20%

Question: Cc1cc2ccccc2n1-c1ccc(C(=O)N2CCC(C(=O)NCc3ccc(F)cc3)CC2)s1 was tested. Which survival did it give?
Answer: 1% (active)

Question: Which survival does the source give for CCc1ccc2ncc3c(-c4ccc(C)cc4)nn(CC(=O)Nc4ccc(C)cc4)c3c2c1 here?
Answer: 47%

Question: COc1ccc(-c2cn3nc(N4CCC(C(=O)Nc5ccc(Cl)cc5C)CC4)sc3n2)cc1 was tested. Which survival did it give?
Answer: 78%

Question: With Cc1cn2c(=O)cc(COC(=O)COc3ccc(F)cc3)nc2s1 as the compound, how does the survival read?
Answer: 81%

Question: For COc1cc(Cl)c(NC(=O)CN2C(=O)c3cccnc3Sc3ccccc32)c(OC)c1, which survival is on record?
Answer: 72%

Question: Which survival does the source give for Cc1cccc(-c2nc(Cn3c(SCc4cccc(C(F)(F)F)c4)nc4ccncc43)c(C)o2)c1 here?
Answer: 81%

Question: COC(=O)c1ccc(NC(=O)Cc2coc3cc(C)ccc23)cc1 was tested. Which survival did it give?
Answer: 106%

Question: How did the survival turn out when Cc1ccc(-c2nnn3c2nc(NC2CCC(C)CC2)c2ccccc23)cc1 (stereo unspecified) was run?
Answer: 4% (active)

Question: Which survival does the source give for COc1cccc(Cn2cc(C(=O)c3ccccc3)c(=O)c3cc4c(cc32)OCO4)c1 here?
Answer: 84%

Question: CCC(Sc1nnc(C)n2c1cc1sccc12)C(=O)Nc1ccccc1F (stereo unspecified) was tested. Which survival did it give?
Answer: 79%

Question: How did the survival turn out when Cc1ccccc1CCNC(=O)c1cc2ccccn2n1 was run?
Answer: 84%

Question: For CCOC(=O)c1nc(Nc2ccc(C(C)=O)cc2)c2ccccc2n1, which survival is on record?
Answer: 81%

Question: Which survival does the source give for CCc1ccc(OCc2nc(-c3ccc(OC)c(OC)c3)no2)c(Br)c1 here?
Answer: 38%

Question: For CC(C)CCNC(=O)c1ccc2c(c1)N(Cc1cccc(Cl)c1)C(=O)c1ccccc1S2, which survival is on record?
Answer: 70%

Question: O=c1n(Cc2ccc(F)cc2)nc2n1-c1cc(Cl)ccc1OC2 was tested. Which survival did it give?
Answer: 76%

Question: CCCOC(=O)c1ccc(Nc2c(C(=O)OCC)cnc3c(C)cc(Cl)cc23)cc1 was tested. Which survival did it give?
Answer: 4% (active)
